According to PubChem BioAssay:
Where “and” joins values, the source holds several entries; their conditions need not be identical. Equal values may be shown once. Calls of active or inactive are those of the source. Cut-off read from the data, not from the text of the source, unless noted: active = inhibition above about 80%; inactive = the rest.

Tests used:
[1] = growth inhibition, single agents and combos, LFS_MB_1R, cell-based, cisplatin or BGB combos, synergistic combos for chromothripsis tumors (AID 1671452); settings: LFS_MB_1R medulloblastoma cells, stronger effect = higher value;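 note: cells exposed for 96 hours before readout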
[2] = growth inhibition, single agents and combos, CRL2098, cell-based, BGB or cisplatin IC20 combos, synergistic combos for chromothripsis tumors (AID 1671454); settings: CRL2098 osteosarcoma cells, drug combinations, stronger effect = higher value;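 note: cells exposed for 96 h before readout; 0% = vehicle DMSO and 100% = killing by high DMSO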
[3] = growth inhibition, single agents and combos, HD-MB03, cell-based, BGB or cisplatin IC20 combos, synergistic combos for chromothripsis tumors (AID 1671455; in the data active = inhibition above about 83%;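 note: 0% = vehicle DMSO and 100% = high DMSO as cytotoxic control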); settings: HD-MB03 medulloblastoma cells, stronger effect = higher value
[4] = growth inhibition, single agents and combos, UWB1.289, cell-based, BGB or cisplatin combos, synergistic combos for chromothripsis tumors (AID 1671456); settings: UWB1.289 ovarian carcinoma cells, stronger effect = higher value;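 note: cells exposed to compound for four days; 0% = vehicle DMSO and 100% = killing by high DMSO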
[5] = growth inhibition, single agents and combos, LFS_MB_2R, cell-based, cisplatin combos, synergistic combos for chromothripsis tumors (AID 1671457); settings: LFS_MB_2R medulloblastoma cells, stronger effect = higher value;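 note: cells exposed to compound for four days before readout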
[6] = UWB1.289_BRCA1 ovarian cancer growth, cell-based, BGB or cisplatin combinations (AID 1671459); settings: UWB1.289 BRCA1 ovarian carcinoma, drug combinations, stronger effect = higher value
[7] = drug combination toxicity in non-malignant astrocytes – cell-based, BGB or cisplatin IC20 combos, cytotoxicity control for chromothriptic childhood tumor combination screen (AID 1671460); settings: Human astrocytes, viability inhibition, drug combinations, at 0.5 µM, stronger effect = higher value;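 note: cells exposed to compounds for 96 hours before viability readout; 0% = vehicle and 100% = killing control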
[8] = CRL1545 cell growth, single agent and combined, cisplatin and BGB IC20 combos (AID 1671464); settings: CRL1545 osteosarcoma cells, stronger effect = higher value;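 note: cells exposed to compound for 96 hours before readout; 0% = vehicle DMSO and 100% = high DMSO killing control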
[9] = blockers of cellular phospholipid synthesis – cell-based, LOPAC library, screen 4, primary screen (AID 1347384; call rule not given here); settings: animal cells, phospholipid biosynthesis inhibition screen; at 10 µM
[10] = galactose survival enhancers in mitochondrial complex I cybrids – cell-based, galactose medium, ATP luminescence, primary screen (AID 1645843;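 active = z-score of at least 1.8 in each of two replicates, scored against plate mean and spread of sample wells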;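 note: positive z means more ATP and so rescue of galactose-driven cybrid death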); settings: complex I mutant cybrid cells, 72 h, stronger effect = higher value
[11] = liver-stage malaria parasite load reduction – cell-based, known kinase inhibitor set, luminescence, hepatoma host viability (AID 624392; call rule not given here;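 note: infected cells incubated roughly two days before readout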); settings: Plasmodium liver stage in hepatoma cells, luciferase luminescence, concentration not given here; liver cell % of control: measured here: host liver cell viability; parasite % of control: stronger effect = lower value
[12] = P. berghei load reduction in hepatocytes – cell-based, HepG2, luciferase luminescence, HepG2 viability, primary screen (AID 624349; in the data active = parasite load remaining mostly below about 12%, no sharp cut-off; inactive = mostly above about 10%;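 note: 100% = mean of DMSO negative control wells on the same plate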); settings: P. berghei liver stage in HepG2, luciferase luminescence, concentration not given here; parasite load remaining: stronger effect = lower value; viability: measured here: HepG2 viability without parasites
[13] = measured here: combination with BGB IC40, at 0.05 µM
[14] = measured here: combination with cisplatin, at 0.5 µM
[15] = measured here: combination with cisplatin, at 5 µM
[16] = measured here: combination with BGB at IC20, at 0.5 µM
[17] = measured here: combination with cisplatin at IC20, at 0.5 µM
[18] = measured here: combo with BGB at IC20, at 0.5 µM
[19] = measured here: combo with cisplatin at IC20, at 0.5 µM
[20] = measured here: inhibition with BGB combination, at 0.05 µM
[21] = measured here: inhibition with cisplatin combination, at 0.05 µM
[22] = BGB combination, concentration series, at 5 µM
[23] = cisplatin combination, concentration series, at 5 µM
[24] = measured here: combo with BGB IC20
[25] = measured here: combo with cisplatin IC20
[26] = measured here: with BGB IC20 combination, at 0.5 µM
[27] = measured here: with cisplatin IC20 combination, at 0.5 µM

With O=c1cc(N2CCOCC2)oc2c(-c3cccc4c3sc3ccccc34)cccc12 the inhibition ([1]; at 0.5 µM) was -39.7% (inactive), the inhibition [1, 13] was -46.9% and the inhibition [1, 14] was -75.1%. The inhibition [1, 15] was -3.55%, the inhibition ([2]; at 0.5 µM) was -62.4% (inactive) and the inhibition [2, 16] was -46.6%. The inhibition [2, 17] was -92%, the inhibition ([3]; at 0.5 µM) was 0.79% (inactive) and the inhibition [3, 18] was -1.46%. The inhibition [3, 19] was 11.5%, the inhibition ([4]; at 0.5 µM) was -12.2% (inactive) and the inhibition [4, 20] was -24%. For the same compound, the inhibition [4, 21] was -24.1%, the inhibition ([5]; at 0.5 µM) was -22.4% (inactive) and the inhibition [5, 14] was -18.6%. The inhibition [5, 15] was -3.32%, the inhibition [6, 22] was 44.6% and the inhibition ([6]; at 0.5 µM) was -11.7% (inactive). The inhibition [6, 23] was 12.1%, the inhibition [7] was 9.11% (inactive) and the inhibition [7, 24] was 7.86%. For the same compound, the inhibition [7, 25] was 13%, the inhibition ([8]; at 0.5 µM) was 17.1% (inactive) and the inhibition [8, 26] was -25.4%. The inhibition [8, 27] was 37.3%, the inhibition ([8]; single agent, at 0.05 µM) was -18.4% and the inhibition ([8]; single agent, at 5 µM) was -71.2%.

With CCOC(=O)N1CCN(/[N+]([O-])=N/Oc2ccc([N+](=O)[O-])cc2[N+](=O)[O-])CC1 the outcome [9] was “inactive” and the z-score [10] was -0.95 (inactive).

In the case of Nc1ccc(-c2ccc3ncc4ccc(=O)n(-c5cccc(C(F)(F)F)c5)c4c3c2)cn1, the inhibition ([1]; at 0.5 µM) is reported as -12.4% (inactive), the inhibition [1, 13] is reported as -33.9% and the inhibition [1, 14] is reported as -17%. For the same compound, the inhibition [1, 15] was 48.5%, the inhibition ([2]; at 0.5 µM) was 47.4% (inactive) and the inhibition [2, 16] was 49.5%. The inhibition [2, 17] was 49.4%, the inhibition ([3]; at 0.5 µM) was 39.9% (inactive) and the inhibition [3, 18] was 13.5%. For the same compound, the inhibition [3, 19] was 69.9%, the inhibition ([4]; at 0.5 µM) was 49.8% (inactive) and the inhibition [4, 20] was -0.684%. The inhibition [4, 21] was 1.16%, the inhibition ([5]; at 0.5 µM) was 2.91% (inactive) and the inhibition [5, 14] was 17.6%. For the same compound, the inhibition [5, 15] was 76.8%, the inhibition [6, 22] was 98.8% and the inhibition ([6]; at 0.5 µM) was 52.1% (inactive). For the same compound, the inhibition [6, 23] was 104%, the inhibition [7] was 76.8% (inactive) and the inhibition [7, 24] was 71%. The inhibition [7, 25] was 77.3%, the inhibition ([8]; at 0.5 µM) was 79.5% (inactive) and the inhibition [8, 26] was 69.2%. For the same compound, the inhibition [8, 27] was 84.4%, the inhibition ([8]; single agent, at 0.05 µM) was -3.59% and the inhibition ([8]; single agent, at 5 µM) was 98.4%.

For CC(C)(O)c1cc2nc(-c3cnc(N)nc3)nc(N3CCOCC3)c2s1, the liver cell % of control [11] was 68.4% and 67.7% and 82.5% and the parasite % of control [11] was 539% (inactive) and 545% (inactive) and 563% (inactive).

For O=C(/C=C/c1ccc(CN(CCO)CCc2c[nH]c3ccccc23)cc1)NO, the inhibition ([1]; at 0.5 µM) was 88.5% (active), the inhibition [1, 13] was 0.114% and the inhibition [1, 14] was 107%. The inhibition [1, 15] was 101%, the inhibition ([2]; at 0.5 µM) was 80.2% (active) and the inhibition [2, 16] was 80.4%. The inhibition [2, 17] was 75.9%, the inhibition ([3]; at 0.5 µM) was 99.8% (active) and the inhibition [3, 18] was 99.8%. For the same compound, the inhibition [3, 19] was 100%, the inhibition ([4]; at 0.5 µM) was 88.8% (active) and the inhibition [4, 20] was 9.36%. For the same compound, the inhibition [4, 21] was 34.8%, the inhibition ([5]; at 0.5 µM) was 87.1% (active) and the inhibition [5, 14] was 99.3%. For the same compound, the inhibition [5, 15] was 107%, the inhibition [6, 22] was 126% and the inhibition ([6]; at 0.5 µM) was 95.2% (active). The inhibition [6, 23] was 130%, the inhibition [7] was 95.2% (active) and the inhibition [7, 24] was 92%. For the same compound, the inhibition [7, 25] was 97.1%, the inhibition ([8]; at 0.5 µM) was 87.1% (active) and the inhibition [8, 26] was 82.2%. The inhibition [8, 27] was 89.4%, the inhibition ([8]; single agent, at 0.05 µM) was 86.9% and the inhibition ([8]; single agent, at 5 µM) was 94.5%.

With CN[C@@H]1C[C@H]2O[C@@](C)([C@@H]1OC)n1c3ccccc3c3c4c(c5c6ccccc6n2c5c31)C(=O)N[C@H]4O the parasite load remaining [12] was 74.5% (inactive) and the viability [12] was 61%.
